FLuc inh: Firefly luciferase inhibition profiling of diverse chemical library using quantitative high-throughput screening; Potency, µM (doses to about 115 µM), usual class: inhibitors; purified P. pyralis luciferase, luminescence, biochemical; AID 1347043, 2019; hit rate 2.5% among 76,000; Luciferin 4-monooxygenase (Photinus pyralis), P08659; also: nearly all actives have a fitted effect of over 65% in size
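Inhibitors were tested against purified firefly luciferase in a biochemical, low-substrate format (both substrates at 10uM) and luminescence measured with a CCD imager.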
hNpr1 antagonist: Natriuretic polypeptide receptor (hNpr1) antagonism - Primary qHTS | Atrial natriuretic peptide receptor 1 (Homo sapiens), P16066 | HEK293 hNpr1 GloSensor cGMP, ANP-stimulated luminescence | Potency, µM (top dose mostly 46.3 µM), actives largely listed as inhibitors | hit rate 1.6% among 76,000 | AID 1347048, 2019; calls by dose curve; also: nearly all actives have a fitted effect of over 60% in size
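Compound pre-incubated 30 min at room temperature on GloSensor-loaded HEK293 cells stably carrying hNpr1 and the pGS-40F cGMP biosensor. Stimulation uses hNppA at 0.1 nM final; luminescence is taken at baseline and 20 min post-agonist.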
HEK293 tox: Cytotoxic Profiling in HEK 293 Cell Line of Diverse Libraries Using Quantitative High-Throughput Screening. HEK 293 viability, ATP luminescence (CellTiter-Glo), 48-72 h. Potency, µM (top dose mostly 115 µM), most hits filed as inhibitors. hit rate 6.6% among 94,000. AID 1345083, 2018; also: nearly all actives have a fitted effect of over 60% in size
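Cytotoxicity was scored by loss of ATP-coupled luminescence (CellTiter-Glo) in HEK 293 cells. Compound treatment ran 48 or 72 hr at 37 degree Celsius, 5% CO2, 95% humidity.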
GPT2 inh: Primary qHTS assay for inhibitors of Glutamate pyruvate transaminase 2 (GPT2); hit rate 0.25% among 100,000; Alanine aminotransferase 2 (Homo sapiens), Q8TD30; Recombinant GPT2, coupled pyruvate oxidase/HRP Amplex Red fluorescence; Potency, µM (doses to about 57.7 µM), most hits filed as inhibitors; also: nearly all actives have a fitted effect of over 60% in size
Target sequence (Q8TD30 whole entry, looked up): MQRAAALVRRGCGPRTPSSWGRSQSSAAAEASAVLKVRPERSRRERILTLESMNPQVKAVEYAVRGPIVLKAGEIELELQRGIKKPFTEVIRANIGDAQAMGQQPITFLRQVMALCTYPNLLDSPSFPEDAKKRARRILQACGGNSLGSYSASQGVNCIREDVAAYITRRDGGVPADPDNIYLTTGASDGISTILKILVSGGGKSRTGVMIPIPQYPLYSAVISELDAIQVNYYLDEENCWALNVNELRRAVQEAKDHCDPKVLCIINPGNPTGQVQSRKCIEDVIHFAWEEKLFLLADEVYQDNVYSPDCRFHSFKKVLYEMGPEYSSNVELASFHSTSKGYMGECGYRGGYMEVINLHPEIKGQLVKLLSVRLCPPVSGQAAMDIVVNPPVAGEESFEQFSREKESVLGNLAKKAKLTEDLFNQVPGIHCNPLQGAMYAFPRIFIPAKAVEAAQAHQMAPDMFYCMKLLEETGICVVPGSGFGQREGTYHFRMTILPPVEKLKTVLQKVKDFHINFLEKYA
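Inhibition is scored from Amplex Red fluorescence generated when pyruvate oxidase and HRP act on pyruvate released by GPT2. Reactions contain 10ng/uL enzyme, 250uM a-KG and 2mM L-alanine and run 30 min at room temperature.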
NIH3T3 tox: Cytotoxic Profiling in NIH 3T3 Cell Line of Diverse Libraries Using Quantitative High-Throughput Screening; Potency, µM (series often up to 96.7 µM), hits mostly inhibitors; NIH 3T3 viability, CellTiter-Glo ATP luminescence, 48-72 h; hit rate 4.3% among 94,000; AID 1345082, 2018; also: nearly all actives have a fitted effect of over 55% in size
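Cytotoxicity was measured by CellTiter-Glo ATP luminescence after 48 or 72 h compound exposure at 37 °C. Mouse NIH 3T3 fibroblasts were seeded at 400 cells/well and dosed by 23 nL pin transfer.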
Large screens that a line does not name were inactive. Hits are enriched below; roughly 10% of the tested compounds scored in any of these assays. Unless noted, calls follow the shape of the dose curve; as a rule, active = well fitted curve in the direction sought with a large enough effect; inconclusive = small, poorly fitted or top-dose-only effect, or another doubt; inactive = no such curve, though single readings can be large; an effect the other way counts as inactive or inconclusive.

COc1cccc(CNC(=O)Nc2nc(-c3ccncc3)cs2)c1	none (no result: FLuc inh, hNpr1 antagonist, HEK293 tox, NIH3T3 tox)
O=C(O)C[C@@H]1CCN(S(=O)(=O)c2cccs2)C[C@@H]1CC1=NCCc2ccccc21	none
CCOc1ccc(NC(=O)c2ccc3c(c2)N(C)C2CCCCN2C3=O)cc1 (centres undefined)	FLuc inh inconclusive, HEK293 tox inconclusive, NIH3T3 tox inconclusive
Cc1ccc(CN2C[C@@H](COc3ccncc3)[C@H](C(N)=O)C2)o1	none
CC(C)c1noc(CN(C)C(=O)CC2C(=O)NCCN2Cc2ccoc2)n1 (centres undefined)	none
CC(C)N1C[C@@H]2C[C@H]1C(=O)N(Cc1cccnc1)c1ccccc1O2	NIH3T3 tox inconclusive
Cc1cccc(C(=O)N2CCC(Oc3ccccc3-c3nc(C)no3)C2)c1 (centres undefined)	HEK293 tox inconclusive
Fc1ccc(Nc2cc3c(cn2)CN(Cc2ccccc2)CCN3)cc1	FLuc inh inconclusive, GPT2 inh inconclusive, NIH3T3 tox 31.6µM
O=C1CC(c2ccccc2)N(C(=O)CNC(=O)c2nccc3ccccc23)CCCCCCN1 (centres undefined)	HEK293 tox inconclusive, NIH3T3 tox inconclusive
CCN1c2cc(C(=O)NCc3nc4ccccc4n3C)ccc2C(=O)N2CCCCCC21 (centres undefined)	HEK293 tox inconclusive
CCOC(=O)N1CCN(c2nccc(-c3ccccn3)n2)CC1	HEK293 tox inconclusive, NIH3T3 tox inconclusive
O=C(NC1CCN(c2cc(-c3ccc(F)cc3)[nH]n2)C1)c1cccc(OC(F)(F)F)c1 (centres undefined)	HEK293 tox 40µM, NIH3T3 tox inconclusive
COCC(=O)NCc1cc2n(n1)CCCN(Cc1cc3ccccc3s1)C2	HEK293 tox 20µM, NIH3T3 tox inconclusive
CCc1ccc(C(=O)Nc2cccc(-c3nnc4n3CCCC4)c2)cc1	FLuc inh 22µM, hNpr1 antagonist inconclusive, HEK293 tox inconclusive, NIH3T3 tox inconclusive
O=C(NC1CCCN(c2cc(-c3ccccc3)[nH]n2)C1)c1ccc2nc[nH]c2c1 (centres undefined)	FLuc inh 32µM
O=C(C1CC1)N1CC(c2nnc(-c3ccncc3)o2)C2(CCOCC2)C1 (centres undefined)	none
O=C1OCC2(CCN(Cc3c[nH]c4ccccc34)C2)N1Cc1ccccc1 (centres undefined)	HEK293 tox inconclusive, NIH3T3 tox 89.1µM
CCn1nc(CC(C)C)cc1C(=O)N(C)Cc1cccc(-n2cccn2)c1	HEK293 tox 50µM, NIH3T3 tox inconclusive
COc1cccc(N2C(=O)OCC23CCN(Cc2c[nH]c4ccccc24)C3)c1 (centres undefined)	HEK293 tox inconclusive
Cc1c(CN(C)Cc2cccc3ncccc23)c(=O)n(-c2ccccc2)n1C	none
CCS(=O)(=O)N1CCc2n[nH]c(=O)n2CC1	none
CN1c2ccccc2C(=O)N2CCC3c4ccccc4NC3C21 (centres undefined)	none (no result: FLuc inh, hNpr1 antagonist, HEK293 tox, NIH3T3 tox)
COc1ccc(-c2nc(-c3c(C)noc3C)cc3c2cc(-c2ccccc2)n3C)cn1	HEK293 tox inconclusive, NIH3T3 tox 50.1µM
CCOC(=O)CNC(=O)c1ccc2c(c1)N(S(C)(=O)=O)CC2	none
O=C1NCCN2CC3(CCN(S(=O)(=O)c4ccc5c(c4)OCCO5)CC3)CC12 (centres undefined)	none
Cc1ccc(NC(=O)Cn2c(-c3ccc(F)cc3)nc(C)cc2=O)c(C)c1	none
O=C(NCCCc1ccccc1)c1n[nH]c2c1CN(C(=O)c1ccc(Cl)cc1)CC2	HEK293 tox inconclusive, NIH3T3 tox inconclusive
O=C1CC(c2ccccc2)N(C(=O)CNC(=O)c2n[nH]c3ccccc23)CCCCCN1 (centres undefined)	FLuc inh 25.1µM
COCc1ccc2c(c1)c(OC(C)(C)C(=O)NC1CCOCC1)nn2Cc1ccccc1	HEK293 tox inconclusive, NIH3T3 tox inconclusive
CCC1=C(C(=O)OC)C(c2ccc(C)cc2C)N2C(CC(=O)Nc3ccc(OC)cc3)=CSC2=N1 (centres undefined)	HEK293 tox 44.7µM, NIH3T3 tox inconclusive
COC(=O)c1ccccc1NC(=O)N1CCC[C@@H](O)[C@H](NC(=O)c2ccc(OCc3c(C)noc3C)cc2)C1	HEK293 tox inconclusive, NIH3T3 tox 39.8µM
N#Cc1cccc(NC(=O)O[C@@H]2CO[C@H]3[C@@H]2OC[C@@H]3Nc2nccc(-c3ccc4c(c3)OCO4)n2)c1	HEK293 tox 28.2µM, NIH3T3 tox inconclusive
Cc1noc2c(-c3cccnc3NCc3cccnc3)cc(-c3ccccc3)nc12	HEK293 tox inconclusive, GPT2 inh inconclusive, NIH3T3 tox inconclusive
CN1C(=O)[C@@H]2C[C@@H](CN2Cc2ccc3ccccc3n2)Oc2ccccc21	HEK293 tox inconclusive, NIH3T3 tox 79.4µM
O=[S+]([O-])(NC1CCN(c2ccnc3ccnn23)C1)c1cccs1 (centres undefined)	HEK293 tox 71µM, NIH3T3 tox inconclusive (no result: FLuc inh, hNpr1 antagonist)
COCC(=O)N1CCC2(CC1)OC(=O)N(Cc1ccc(O)cc1)C2(C)c1ccccc1 (centres undefined)	NIH3T3 tox inconclusive
Cc1ccc(Nc2ccnc(N3CCCN([S+](=O)([O-])c4cccs4)C3)n2)cc1	HEK293 tox 25µM, NIH3T3 tox inconclusive (no result: FLuc inh, hNpr1 antagonist)
Cc1cnc(C(=O)N[C@@H]2CCC[C@@H]2C(=O)NCC2CCCCC2)cn1	none
O=C(c1ccc(F)c(F)c1)N1CCC(n2cc(-c3nc(-c4ccccc4)no3)nn2)C1 (centres undefined)	FLuc inh inconclusive, hNpr1 antagonist 11.2µM, HEK293 tox 39.8µM, NIH3T3 tox inconclusive
c1ccc(Nc2cc3c(cn2)CN(Cc2ncc[nH]2)CCN3)cc1	FLuc inh 17.8µM, HEK293 tox inconclusive, NIH3T3 tox inconclusive
Clc1ccccc1Nc1cnc2ccc(N3CCOCC3)nn12	hNpr1 antagonist inconclusive, HEK293 tox inconclusive, GPT2 inh inconclusive, NIH3T3 tox inconclusive
O=C(COc1ccc(F)cc1)N1CCOc2ccc(N3CCOCC3)cc2C1	HEK293 tox inconclusive, NIH3T3 tox inconclusive (no result: FLuc inh, hNpr1 antagonist)
Cc1nc(CN2C(=O)OC3(CCN(C(=O)c4scnc4C)CC3)C2(C)c2ccccc2)cs1 (centres undefined)	NIH3T3 tox 28.2µM
CN(C1CCOCC1)C1CCc2nn(C)c(=O)n2CC1 (centres undefined)	none
CCc1ccc(NC(=O)c2ccc(CN3C(=O)NC4(CCOCC4)C3=O)cc2)cc1	FLuc inh 12.6µM, hNpr1 antagonist inconclusive, HEK293 tox inconclusive, NIH3T3 tox inconclusive
FC(F)(F)c1ccc(-c2noc([C@@H]3Cc4nc[nH]c4CN3CC3CCCCC3)n2)cc1	HEK293 tox 32µM, GPT2 inh inconclusive, NIH3T3 tox 28µM
Cc1nn(CCC#N)c(C)c1[C@@H]1C=C[C@@H](NS(=O)(=O)c2cccs2)C1	NIH3T3 tox 45µM

Screening results as filed in PubChem BioAssay.
